aSyn 5UTR inh: MLPCN primary screen, SNCA 5' untranslated region | 0.82% of 300,000 active | alpha-synuclein 5'UTR reporter, inhibitor activity | inhibition, % (tested at 7.5 µM); in the data active means inhibition above about 60%;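 further: H4 neuroglioblastoma cells stably carrying SNCA 5'UTR luciferase fusion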
TROY NFkB inh: inhibitors of TROY-dependent NF-kB signaling | Q293 LMP1-TROYcd NF-kB luciferase reporter, 4 h | inhibition, % at 10 µM | 0.98% of 360,000 active | AID 1347056;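 active means compounds whose plate-normalised and pattern-corrected inhibition of the luciferase reporter signal at the single screening dose is 50% or more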
HIF-2a inh: blocks HIF-2a reporter activity; 786-0 RCC cells HIF-2a reporter, luciferase luminescence, overnight; inhibition, % at 18.8 µM; 0.72% of 360,000 active; AID 624352;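 active means inhibition of the luminescence signal of 40% or more relative to plate controls, in a single-dose primary screen at 18.75 µM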
HSP90 inh: HSP90 refolding inhibition in rabbit reticulocyte lysate | luciferase refolding luminescence, 3 h | inhibition, % at 5.6 µM | 0.91% of 290,000 active | AID 1789;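 active means inhibition above the screen-wide mean plus 3 SD, computed separately per campaign, cut at about 16% in these data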;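 further: inhibitors lower the luminescence because luciferase stays unfolded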
TWEAK Fn14 block: TWEAK-Fn14 signaling inhibition | TWEAK-stimulated Fn14 reporter cells, luciferase luminescence, 8 h | inhibition, % at 10 µM | 2% of 360,000 active | AID 1159606; in the data active means inhibition above about 50%
TRAIL sens C8: caspase-8 TRAIL sensitization. NB7+C8 cells + TRAIL, ATPlite viability luminescence. inhibition (viability loss, TRAIL sensitization), % at 10 µM. 1% of 360,000 active. AID 624354;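 active means compounds causing at least 50% loss of cell viability in the single-dose screen, relative to plate controls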
Large screens that a line does not name were inactive. Shown are actives, neighbours in structure and some others; about 3.9% of the full set was active somewhere.

CC(=O)c1ccc(Nc2nc(N3CCOCC3)nc(N3CCOCC3)n2)cc1	TWEAK Fn14 block 83
CC1Cc2ccccc2N1C(=S)NC(=O)c1ccco1 (configuration not stated)	none
Cc1ccc(Cl)cc1NC(=O)CC(O)(C(F)(F)F)C(F)(F)F	TROY NFkB inh 54
Oc1c(Cl)cc(Cl)cc1Sc1cc(Cl)cc(Cl)c1O	none (no result: TROY NFkB inh, HIF-2a inh, TWEAK Fn14 block, TRAIL sens C8)
CC(=O)NNC(=O)c1[nH]c2ccc(Cl)cc2c1-c1ccccc1	none
CC(C)(C)c1ccc(Oc2ccc(NC(=O)C3CC=CCC3C(=O)O)cc2)cc1 (configuration not stated)	TROY NFkB inh 75.6
O=C(Nc1ccc(N2CCOCC2)cc1)c1ccc([N+](=O)[O-])o1	none
COCCNC(=O)c1cc(-c2ccccc2)sc1N	none (no result: aSyn 5UTR inh, TROY NFkB inh, HSP90 inh, TWEAK Fn14 block)
COc1ccc([C@H]2CN(CCc3ccccc3)C(=O)[C@@H]2CC(=O)Nc2ccccc2)cc1	none (no result: aSyn 5UTR inh, HSP90 inh)
O=C(Cc1ccccc1F)Nc1nc(-c2ccc(F)c(F)c2)cs1	TROY NFkB inh 72
CC(C)(C)c1ccc(CC(=O)N2CCC2(C)C(=O)Nc2cccc3c2CCCC3)cc1 (configuration not stated)	none (no result: aSyn 5UTR inh, HSP90 inh)
Cc1cccc(CSc2cccc3cccnc23)c1	TWEAK Fn14 block 103
COc1cccc(COC(=O)c2ccc(S(=O)(=O)N3CCC(C)CC3)cc2)c1OC	none (no result: HSP90 inh)
c1cc(-c2ccc(N3CCOCC3)cc2)n2ccnc2c1	none (no result: aSyn 5UTR inh, HSP90 inh)
O=C(NNc1ccccc1[N+](=O)[O-])Nc1ccc(Cl)c(Cl)c1	TROY NFkB inh 55
COc1ccc(OC)c(CN2CCN(C(=O)c3ccc(S(=O)(=O)N4CCCCCC4)cc3)CC2)c1	none (no result: aSyn 5UTR inh, HSP90 inh)
COc1cc(/C=C2/C(=O)c3cccc([N+](=O)[O-])c3C2=O)c(Br)cc1O	HIF-2a inh 96, TWEAK Fn14 block 57 (no result: aSyn 5UTR inh)
CCCOc1ccc(CSC(CC(=O)O)C(=O)O)cc1 (configuration not stated)	none
CC(C)C[C@H]1CN(CCCC[C@H]2CNC(=O)C(=O)N2CCC2CCCCC2)C(=O)C(=O)N1CC1CCCCC1	none (no result: aSyn 5UTR inh, HSP90 inh)
O=C(Nc1ccc(F)cc1)Nc1ccc(N2CCCC2)c(S(=O)(=O)Nc2ccccc2Cl)c1	TWEAK Fn14 block 75.5
Cc1ccc(S(=O)(=O)N2[C@@H](Cc3ccccc3)CO[C@H]2CC(=O)c2cccc3ccccc23)cc1	none (no result: aSyn 5UTR inh, TROY NFkB inh, HSP90 inh, TWEAK Fn14 block)
N#Cc1ccccc1NC(=O)c1ccc2c(Cl)c3c(nc2c1)CCCC3	none
CCc1ccc(Nc2nnc(SCC(=O)c3c(N)n(C4CC4)c(=O)[nH]c3=O)s2)cc1	TRAIL sens C8 61 (no result: aSyn 5UTR inh, HSP90 inh)
Cc1nn(Cc2c(F)c(F)c(F)c(F)c2F)c(C)c1NC(=O)c1cccc(COc2ccccc2Cl)c1	none
COc1ccc(F)cc1-c1cc(C(=O)N2CCc3ccccc3C2)[nH]n1	none (no result: aSyn 5UTR inh, HSP90 inh)
OCc1ccccc1-c1cnc2sc(NCc3ccc(F)cc3)nn12	none (no result: aSyn 5UTR inh, HSP90 inh)
Oc1ccc(-c2nc3c4c(ncn3n2)-c2ccccc2CC42CCCC2)cc1	TWEAK Fn14 block 77
Cc1cc(C(=O)N/N=C/c2ccc3c(c2)OCO3)c(C)n1-c1ccc(F)cc1	TROY NFkB inh 50
CCCc1nc2ccccc2n1C(C(=O)NC(C)(C)C)C1CC1 (configuration not stated)	none (no result: aSyn 5UTR inh, TROY NFkB inh, HSP90 inh, TWEAK Fn14 block)
Cc1onc(-c2ccccc2Cl)c1C(=O)N1CCCC1	none
O=C(CC[C@H]1O[C@@H](n2ccc(=O)[nH]c2=O)[C@H](O)[C@@H]1O)N[C@@H](Cc1ccccc1)C(=O)NCC1CCCO1 (some centres not stated)	TROY NFkB inh 54 (no result: aSyn 5UTR inh, HSP90 inh)
CC[n+]1c(/C=C/c2ccc(N(C)C)cc2)ccc2ccccc21	TROY NFkB inh 74, TWEAK Fn14 block 71
CCOC(=O)c1ccc(N2C(=O)C=CC2=O)cc1	HIF-2a inh 95.1
O=C(Nc1cccnc1Cl)c1ccc2c(Cl)c3c(nc2c1)CCC3	TWEAK Fn14 block 54.4, TRAIL sens C8 75.7
Cc1ccc(/C=C/C(=O)NCCc2ccccc2)o1	TWEAK Fn14 block 67
COc1ccc(C(=O)Nc2cc(C)c(NC(=O)c3ccccn3)cn2)cc1	TRAIL sens C8 68.8
Cc1nc2cc(NC(=O)c3ccc(Cl)cc3)ccc2n1C	TWEAK Fn14 block 50

Assay outcomes (PubChem)
